PubChem BioAssay (Tox21)
Records with an inconclusive call do not appear. Activity calls are given as the source filed them. Unless noted, the call rests on the fitted dose curve; in most records, active means well fitted curve in the direction sought with a large enough effect in the repeat runs; inconclusive means weak or mixed curves; inactive means no such curve, though single readings can be large; an effect the other way counts as inactive or inconclusive.

Experiments:
[1] = qHTS assay for small molecules that induce genotoxicity in human embryonic kidney cells expressing luciferase-tagged ATAD5 (AID 651632); further: nearly all actives have a fitted effect of over 15% in size
How it was run: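 Reporter cells (HEK293T) express luciferase-tagged ATAD5, a protein that accumulates after DNA damage. Treat 16 hr at 37C/5% CO2, add Amplite, wait 30 min at RT, and read luminescence.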

[2] = qHTS assay for small molecule agonists of the p53 signaling pathway - cell viability (AID 651633; calls by dose curve; further: nearly all actives have a fitted effect of over 30% in size; further: potency means the concentration at half of the fitted maximal effect)
How it was run: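 p53RE-bla cells were treated with compound for 16 hours at 37 C. Cytotoxicity was then measured as CellTiter-Glo luminescence after 30 min at room temperature.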

[3] = qHTS assay for small molecules that induce genotoxicity in human embryonic kidney cells expressing luciferase-tagged ATAD5 - cell viability (AID 651634; calls by dose curve; further: nearly all actives have a fitted effect of over 25% in size; further: potency means the concentration at half of the fitted maximal effect)
How it was run: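 Seeding of 2,000 HEK293T ATAD5-luciferase cells per well preceded pin-tool compound transfer. Plates sat 15.5 hr at 37C under 5% CO2, then fluorescence was read after 30 min with CellTiter-Fluor.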

[4] = qHTS assay for small molecule disruptors of the mitochondrial membrane potential - cell viability (AID 720634; calls by dose curve;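 further: human HepG2 liver cancer cells; series mostly up to about 83 µM; nearly all actives have a fitted effect of over 20% in size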)
How it was run: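 Measuring cytotoxicity alongside mitochondrial potential, the screen quantified ATP by luminescence in HepG2 cells after 1 hr compound incubation and a 30 min room-temperature CellTiter-Glo step.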

[5] = qHTS assay for small molecule disruptors of the mitochondrial membrane potential (AID 720635); further: potency means the concentration at half of the fitted maximal effect
How it was run: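 HepG2 cells exposed to compound 1 hr at 37C, then Mito-MPS dye 30 min. Ratio read of aggregate (540/590 nm) versus monomer (490/535 nm) fluorescence.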

[6] = qHTS assay to test for compound auto fluorescence at 535 nm (green) in HepG2 cells (AID 720675)
[7] = qHTS assay to test for compound auto fluorescence at 590 nm (red) in HEK293 cells (AID 720679)
How it was run: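 Autofluorescence equivalency to Rose Bengal sodium, 540/590nm, in HEK293 cells exposed overnight to 23 nL compound per well.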

[8] = qHTS assay to test for compound auto fluorescence at 535 nm (green) in HEK293 cells (AID 720680)
[9] = qHTS assay to test for compound auto fluorescence at 535 nm (green) in HEK293 cell free culture (AID 720682)
How it was run: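 Green-channel intensity (Ex/Em 485/535 nm) was recorded from compound-treated wells containing only DMEM with 10% FBS. Fluorescein provided the equivalency standard.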

[10] = qHTS assay to test for compound auto fluorescence at 590 nm (red) in HEK293 cell free culture (AID 720683)
How it was run: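 Cell-free wells of DMEM with 10% FBS received compound, and intrinsic fluorescence was read at excitation/emission 540/590 nm. Values expressed as equivalence to Rose Bengal sodium.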

[11] = qHTS assay to test for compound auto fluorescence at 590 nm (red) in HepG2 cell free culture (AID 720684)
How it was run: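 Compounds are added to culture medium (MEM, 10% FBS) lacking cells, then fluorescence is read at excitation 540 nm, emission 590 nm, with Rose Bengal sodium as the equivalency standard.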

[12] = qHTS assay to test for compound auto fluorescence at 460 nm (blue) in HepG2 cell free culture (AID 720685); further: potency means the concentration at half of the fitted maximal effect
How it was run: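 Compound (23 nL) or DMSO pinned into cell-free MEM with 10% FBS; blue fluorescence read at 405/460 nm excitation/emission, expressed as auto-fluorescence equivalency to triamterene.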

[13] = qHTS assay to test for compound auto fluorescence at 535 nm (green) in HepG2 cell free culture (AID 720686)
[14] = qHTS assay to test for compound auto fluorescence at 460 nm (blue) in HepG2 cells (AID 720687); further: potency means the concentration at half of the fitted maximal effect
How it was run: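 HepG2 cells in MEM with 10% FBS, attached overnight at 37 C, were exposed to compound or DMSO for 1 hr at 37 C, 5% CO2. Blue fluorescence was read at 405/460 nm, with triamterene as reference fluorophore.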

[15] = qHTS assay to test for compound auto fluorescence at 590 nm (red) in HepG2 cells (AID 720674)
How it was run: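 Seeding: 2,000 HepG2 cells/well, MEM/10% FBS, overnight 37 C. Dosing: compound vs DMSO. Incubation: 1 hr, 37 C, 5% CO2. Read: fluorescence 540 ex/590 em, Rose Bengal sodium as red reference.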

[16] = qHTS assay to test for compound auto fluorescence at 460 nm (blue) in HEK293 cells (AID 720678); further: potency means the concentration at half of the fitted maximal effect
How it was run: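 Auto fluorescence in the blue band was quantified as triamterene equivalency. HEK293 cells were seeded at 2,000/well, dosed after a 4-5 hr attachment, and kept overnight at 37C before the 405/460 nm reading.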

[17] = qHTS assay to test for compound auto fluorescence at 460 nm (blue) in HEK293 cell free culture (AID 720681); further: potency means the concentration at half of the fitted maximal effect
How it was run: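 Compounds were added to cell-free DMEM with 10% FBS and fluorescence read directly. The blue channel used 405 nm excitation and 460 nm emission, with triamterene as the reference fluorophore.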

[18] = target: Glucocorticoid receptor (Homo sapiens) (UniProt P04150); assay: qHTS assay to identify small molecule agonists of the glucocorticoid receptor (GR) signaling pathway (AID 720691; active means well fitted activation curve with a large enough effect in the signal ratio in the repeat runs, not every such curve was filed as active; the % refers to the signal ratio)
Sequence of Glucocorticoid receptor (Homo sapiens) (P04150 whole entry, looked up): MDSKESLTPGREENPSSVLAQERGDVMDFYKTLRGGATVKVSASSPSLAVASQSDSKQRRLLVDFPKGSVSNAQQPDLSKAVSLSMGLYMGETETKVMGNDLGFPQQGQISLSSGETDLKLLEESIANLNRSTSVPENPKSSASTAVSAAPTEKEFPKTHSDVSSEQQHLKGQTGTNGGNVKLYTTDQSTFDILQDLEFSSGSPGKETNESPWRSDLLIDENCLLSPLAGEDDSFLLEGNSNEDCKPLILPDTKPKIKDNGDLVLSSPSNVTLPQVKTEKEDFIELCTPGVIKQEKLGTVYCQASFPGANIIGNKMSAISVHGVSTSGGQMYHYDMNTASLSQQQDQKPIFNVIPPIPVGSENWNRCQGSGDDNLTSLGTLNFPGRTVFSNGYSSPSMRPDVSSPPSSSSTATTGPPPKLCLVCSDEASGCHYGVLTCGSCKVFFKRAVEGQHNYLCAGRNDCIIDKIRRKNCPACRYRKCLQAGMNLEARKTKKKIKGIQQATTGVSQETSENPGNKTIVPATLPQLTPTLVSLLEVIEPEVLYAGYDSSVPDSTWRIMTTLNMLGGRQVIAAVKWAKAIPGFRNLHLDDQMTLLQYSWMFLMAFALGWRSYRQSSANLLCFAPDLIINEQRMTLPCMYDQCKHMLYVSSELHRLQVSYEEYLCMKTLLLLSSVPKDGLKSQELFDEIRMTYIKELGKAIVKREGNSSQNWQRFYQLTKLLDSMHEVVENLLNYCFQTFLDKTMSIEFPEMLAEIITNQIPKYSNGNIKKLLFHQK
How it was run: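 Reporter read-out: fluorescence intensity following 2 h room-temperature LiveBLAzer B/G FRET substrate loading. Prior step: GR-bla HeLa cells held 4 h, then treated 18 h at 37 C.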

[19] = target: Glucocorticoid receptor (Homo sapiens) (UniProt P04150); assay: qHTS assay to identify small molecule antagonists of the glucocorticoid receptor (GR) signaling pathway (AID 720692; active means well fitted inhibition curve with a large enough effect in the signal ratio in the repeat runs, not every such curve was filed as active; the % refers to the signal ratio; further: potency means the concentration at half of the fitted maximal effect)
How it was run: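 Dexamethasone (5 nM final) stimulated a stably integrated GRE-beta-lactamase reporter in HeLa cells during 18 h co-incubation with compounds; signal was quantified as fluorescence intensity of B/G FRET substrate after 2 h.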

Measured: Potency
Tags describe the fitted curve by direction and shape or compound fluorescence and quenching.

O=C(Nc1ccc(C(=O)O)c(O)c1)c1ccccc1
not listed: [15] | [16] | [17] | [18] | [19]
inactive: all other assays above

C=Cc1ccc(OC(C)=O)cc1
not listed: [5] | [13] | [19]
inactive: all other assays above

O=C(O)CO
not listed: [5] | [7] | [10] | [15] | [18] | [19]
inactive: all other assays above

Cc1cc([N+](=O)[O-])ccc1N
active: [3] 47.9 µM
not listed: [5] | [8] | [13] | [15] | [16] | [19]
inactive: all other assays above

CC(C)COC(=O)c1ccc(O)cc1
active: [5] 12.2 µM
not listed: [4] | [19]
inactive: all other assays above

CC(CN(CCN(CC(C)OCCO)CC(C)OCCO)CC(C)OCCO)OCCO (centres undefined)
not listed: [3] | [5] | [10] | [12] | [18] | [19]
inactive: all other assays above

c1ccc(CCCc2ccncc2)cc1
active: [5] 10.9 µM
not listed: [3] | [7] | [12] | [19]
inactive: all other assays above

CC/C=C\C/C=C\C/C=C\CCCCCCCC(=O)OCC
active: [2] 62.5 µM | [19] 50.1 µM
not listed: [5] | [10] | [15]
inactive: all other assays above

CCCCCc1ccco1
active: [2] 39.8 µM | [5] 44.7 µM | [19] 31.9 µM
not listed: [3]
inactive: all other assays above

C/C(C=O)=C\c1ccccc1
not listed: [15] | [18] | [19]
inactive: all other assays above

O=C(O)c1cc(Cl)cc(Cl)c1O
not listed: [5] | [8] | [18] | [19]
inactive: all other assays above

Cc1ccc2c(c1[N+](=O)[O-])C(=O)c1ccccc1C2=O
active: [5] 1.2 µM
not listed: [3] | [12] | [16] | [18] | [19]
inactive: all other assays above

O=C(O)c1cccc(C[C@@H]2COc3ccc(OCc4nc5cc(F)ccc5s4)cc3[C@@H]2O)c1
active: [5] 54.5 µM
not listed: [3] | [7] | [19]
inactive: all other assays above

O=C(O)/C=C/c1ccc(O)c(O)c1
not listed: [5] | [7] | [17]
inactive: all other assays above

CC(=O)OCC1=C(C(=O)O)N2C(=O)[C@@H](NC(=O)CSc3ccncc3)[C@H]2SC1
not listed: [3] | [17] | [19]
inactive: all other assays above

CCOC(=O)c1c(N)sc2c1CCN(Cc1ccccc1)C2
active: [16] 14.1 µM [fluorescent] | [17] 15.8 µM | [12] 15.8 µM [fluorescent] | [14] 17.8 µM [fluorescent]
not listed: [5] | [13] | [19]
inactive: all other assays above
